# In PubChem BioAssay (NCATS):
# Values without a mark were called inactive. Inconclusive results are not listed. A call without a number means that no potency is given here. Activity calls are given as the source filed them. Calls follow the shape of the dose curve; as a rule, active = well fitted curve in the direction sought with a large enough effect; inconclusive = small, poorly fitted or top-dose-only effect, or another doubt; inactive = no such curve, though single readings can be large; an effect the other way counts as inactive or inconclusive.
# Experiments:
# [1] = molecular target: Glutathione peroxidase 1 (Homo sapiens) (UniProt P07203); assay: Primary qHTS Assay for Inhibitors of Recombinant Selenoprotein Glutathione Peroxidase 1 (GPX1) (AID 1845191); also: nearly all actives have a fitted effect of over 65% in size
# Chain of Glutathione peroxidase 1 (Homo sapiens) (P07203 whole entry, looked up): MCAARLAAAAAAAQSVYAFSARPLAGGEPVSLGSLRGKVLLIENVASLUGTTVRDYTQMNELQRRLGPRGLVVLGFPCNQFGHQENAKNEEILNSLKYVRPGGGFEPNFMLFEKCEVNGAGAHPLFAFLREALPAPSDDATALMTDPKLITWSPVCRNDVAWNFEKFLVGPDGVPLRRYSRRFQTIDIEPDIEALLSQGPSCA
# Summary of the method: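 GPX1 10 nM, GR 100 nM, GSH 1 mM, NADPH 0.5 mM, CHP 0.5 mM (final). 30-min cpd preincubation, RT. Ex340/Em450 read t=0, t=15 min.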
# [2] = molecular target: Phospholipid hydroperoxide glutathione peroxidase GPX4 (Homo sapiens) (UniProt P36969); assay: Primary qHTS Assay for Inhibitors of Recombinant Selenoprotein Glutathione Peroxidase 4 (GPX4) (AID 1845192); also: nearly all actives have a fitted effect of over 65% in size; as to activity change, negative = inhibition: series mostly up to about 50 µM
# Chain of Phospholipid hydroperoxide glutathione peroxidase GPX4 (Homo sapiens) (P36969 whole entry, looked up): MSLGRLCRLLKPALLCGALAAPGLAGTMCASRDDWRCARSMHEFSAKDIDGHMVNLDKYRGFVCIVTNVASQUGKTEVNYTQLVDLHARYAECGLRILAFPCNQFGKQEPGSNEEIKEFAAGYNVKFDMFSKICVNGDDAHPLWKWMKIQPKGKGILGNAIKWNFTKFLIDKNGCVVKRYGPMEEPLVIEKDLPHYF
# Summary of the method: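 qHTS, GR-coupled: GPX4 200 nM + cpd 30 min RT → GSH 1 mM, NADPH 0.5 mM, GR 100 nM → CHP 0.5 mM start; fluor 340/450 at t0 and t15 min; no-enzyme wells as control.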
# [3] = molecular target: Luciferin 4-monooxygenase (Photinus pyralis) (UniProt P08659); assay: Primary firefly luciferase (FLuc) qHTS assay for identification of artifact compounds. (AID 1845220); also: nearly all actives have a fitted effect of over 60% in size; as to activity change, negative = inhibition: series mostly up to about 54 µM
# Summary of the method: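 In this counter-screen for luciferase artifacts, test compounds met substrate (10 uM each luciferin and ATP) before 10 nM enzyme started the reaction. Light output was measured 5 min later.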
# [4] = Primary fluorescence-based thiol-reactive (MSTI) qHTS assay for identification of artifact compounds. (AID 1845221); also: nearly all actives have a fitted effect of over 65% in size; also: potency is read from the fitted curve at half-maximal effect;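 as to activity change, negative = thiol reactive: series mostly up to about 54 µM; thiol-reactive compounds lower the probe fluorescence signal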
# Summary of the method: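 One-hour, room-temperature, dark incubation of compound with 4 uM MSTI in PBS (pH 7.4, 2% DMSO) precedes a fluorescence read at 525 nm excitation, 598 nm emission; Hill-equation fitting yields concentration-response values.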
# [5] = tested on: Nanoluciferase (engineered Oplophorus gracilirostris luciferase); assay: Primary Nanoluciferase (NLuc) qHTS assay for identification of artifact compounds. (AID 1845222);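 also: NLuc secreted into diluted conditioned medium of S16 cells; series mostly up to about 54 µM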
# Summary of the method: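 Using secreted nanoluciferase in S16 culture medium (0.22 um filtered, 1:55 dilution), compounds were preincubated 15 min at RT. Signal was generated with Nano-Glo reagent (1:100) over 5 min.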
# [6] = Primary redox qHTS assay for identification of artifact compounds. (AID 1845223)
# Summary of the method: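 Redox-cycling detection via DTT (250 uM final) oxidation coupled to Amplex Red (25 uM)/HRP (250 mU/mL) in HBSS. 15 min preincubation plus 30 min after DTT, room temperature. Ex/Em 525/598 nm; 4-parameter Hill fit against DMSO and 10 uM DA3003.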
Compound,Potency [1],Potency [2],Potency [3],Potency [4],Potency [5],Potency [6],outcome [1],"activity change, negative = inhibition [2]","activity change, negative = inhibition [3]","activity change, negative = thiol reactive [4]","activity, negative = inhibition [5]",redox activity (% of DA3003) [6]
CCOC(=O)c1sc(NC(=O)[C@H](C(C)C)n2c(=O)[nH]c3ccccc3c2=O)nc1C,inactive,inactive,inactive,inactive,inactive,inactive,,,,,,
Cc1cc(C(=O)Nc2cccc(C(=O)Nc3cccc(C(F)(F)F)c3)c2)on1,inactive,inactive,inactive,inactive,inactive,inactive,,,,,,
C=CC(C)(O)C(O)CC1C(C)(O)C(O)C(O)C2C(C)(C)CCCC21C (stereo not given),inactive,inactive,inactive,inactive,inactive,inactive,,,,,,
C=C1C(=O)OC2CC3(C)C(CC12)C(C)=CC(O)C3OC(C)=O (stereo not given),inactive,inactive,inactive,5.85 µM (active),inactive,inactive,,,,,,
CC(O)CO[C@@H]1O[C@H](CO)[C@@H](O)[C@H](O)[C@H]1O (stereo not given in full),inactive,inactive,inactive,inactive,inactive,inactive,,,,,,
COc1cc2c(cc1O)CC[C@H]1[C@@H]2CC[C@]2(C)[C@H](O)CC[C@@H]12,inactive,inactive,inactive,inactive,inactive,inactive,,,,,,
CC1(C)CC[C@]2(C(=O)O[C@@H]3O[C@H](CO)[C@@H](O)[C@H](O)[C@H]3O)CC[C@]3(C)C(=CCC4[C@@]5(C)C[C@@H](O)[C@H](O)[C@@](C)(CO)C5CC[C@]43C)C2[C@@H]1O (stereo not given in full),inactive,inactive,inactive,3.16 µM (active),inactive,inactive,,,,,,
CC1CC[C@]2(C(=O)O)CC[C@]3(C(=O)O)C(=CCC4[C@@]5(C)CC[C@H](O[C@@H]6O[C@H](CO)[C@@H](O)[C@H](O)[C@H]6O)C(C)(C)C5CC[C@]43C)C2C1C (stereo not given in full),inactive,inactive,inactive,inactive,inactive,inactive,,,,,,
CC(=O)O[C@@H]1[C@@H](CO)O[C@@](CO)(O[C@H]2O[C@H](COC(=O)/C=C/c3ccccc3)[C@@H](O)[C@H](O)[C@H]2O)[C@H]1O,inactive,inactive,inactive,4.62 µM (active),inactive,inactive,,,,,,
C[C@@H]1CC[C@@]2(OC1)O[C@H]1C[C@H]3[C@@H]4CC=C5C[C@@H](O)CC[C@]5(C)[C@H]4CC[C@]3(C)[C@H]1[C@@H]2C,inactive,inactive,inactive,inactive,inactive,inactive,,,,,,
COC1CC(OC2CCC3(C)C(=CCC4C3C(OC(C)=O)C(OC(=O)/C=C/c3ccccc3)C3(C)C(C(C)O)CCC43O)C2)OC(C)C1OC1CC(OC)C(OC2OC(C)C(OC3OC(CO)C(O)C(O)C3O)C(OC)C2O)C(C)O1 (stereo not given),,,,,,,inactive [at 9.52 µM],0.674% [at 9.73 µM],0.278% [at 11.6 µM],40.8% [at 11.5 µM],3.09% [at 11.6 µM],-2.26% [at 11.5 µM]
CC1(C)CC2=C3C=CC4C5(C)CCC(O)C(C)(C)C5CCC4(C)C3(C)CCC2(C)C(O)C1 (stereo not given),inactive,inactive,inactive,11.6 µM (active),inactive,inactive,,,,,,
C[C@@H]1CCC2C(C)(C)[C@H](O)CC[C@]2(C)[C@@]12Cc1c(O)cc3c(c1O2)CNC3=O (stereo not given in full),inactive,inactive,inactive,inactive,inactive,inactive,,,,,,
COc1cc2c(cc1OC)N1C(=O)C[C@]34C=CCN5CC[C@@H]2[C@@H](CC3)[C@]514,inactive,inactive,inactive,inactive,inactive,inactive,,,,,,
C[C@H](Oc1ccc(S(C)(=O)=O)cc1C(=O)N1CCN(c2ncc(C(F)(F)F)cc2F)CC1)C(F)(F)F,inactive,inactive,inactive,inactive,inactive,inactive,,,,,,
Cc1ccc(NC(=O)C(=O)NC2CC(C)(C)NC(C)(C)C2)cc1,inactive,inactive,inactive,inactive,inactive,inactive,,,,,,
C/C(=C\CC[C@@H](C)[C@H]1CC(O)[C@@]2(C)C3CC[C@H]4C(C)(C)[C@@H](OC5OCC(O)C(O)C5OC5OC(CO)C(O)C(O)C5O)CC[C@@]45C[C@@]35CC(O)[C@]12C)C(=O)O (stereo not given in full),inactive,inactive,inactive,inactive,inactive,inactive,,,,,,
CS(=O)(=O)c1ccc([C@H](CC2CCCC2)C(=O)Nc2nccs2)cc1,inactive,inactive,inactive,inactive,inactive,inactive,,,,,,
C=C(C)C1CCC2(C(=O)O)CCC3(C(=O)O)C(CCC4C5(C)CCC(O)C(C)(C(=O)O)C5CCC43C)C12 (stereo not given),inactive,inactive,inactive,inactive,inactive,inactive,,,,,,
C=C1[C@H](OC(C)=O)[C@H]2[C@@H](OC(C)=O)[C@](C)(OC(C)=O)C[C@]2(OC(C)=O)C(=O)[C@H](C)/C=C/C(C)(C)C(=O)[C@H](OC(=O)C(C)CC)[C@H]1OC(C)=O (stereo not given in full),inactive,inactive,inactive,inactive,inactive,inactive,,,,,,
